Measurements reported in PubChem BioAssay.
Calls of active or inactive are those of the source.

Columns and labels:
Albumin (Bos taurus) = Albumin (Bos taurus) (UniProt P02769); experiment: bovine serum albumin binders on microarray, profiling panel, artefact control for SMM control protein annotation, biochemical, small-molecule microarray, Alexa647 label, 635/667 nm fluorescence (AID 1118); conditions: BSA-A647 binding, fluorescence 635 nm, higher = more signal;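 note: score merges 667 nm emission intensity and signal-to-noise per printed compound spot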
Chain of Albumin (Bos taurus) (P02769 whole entry, looked up): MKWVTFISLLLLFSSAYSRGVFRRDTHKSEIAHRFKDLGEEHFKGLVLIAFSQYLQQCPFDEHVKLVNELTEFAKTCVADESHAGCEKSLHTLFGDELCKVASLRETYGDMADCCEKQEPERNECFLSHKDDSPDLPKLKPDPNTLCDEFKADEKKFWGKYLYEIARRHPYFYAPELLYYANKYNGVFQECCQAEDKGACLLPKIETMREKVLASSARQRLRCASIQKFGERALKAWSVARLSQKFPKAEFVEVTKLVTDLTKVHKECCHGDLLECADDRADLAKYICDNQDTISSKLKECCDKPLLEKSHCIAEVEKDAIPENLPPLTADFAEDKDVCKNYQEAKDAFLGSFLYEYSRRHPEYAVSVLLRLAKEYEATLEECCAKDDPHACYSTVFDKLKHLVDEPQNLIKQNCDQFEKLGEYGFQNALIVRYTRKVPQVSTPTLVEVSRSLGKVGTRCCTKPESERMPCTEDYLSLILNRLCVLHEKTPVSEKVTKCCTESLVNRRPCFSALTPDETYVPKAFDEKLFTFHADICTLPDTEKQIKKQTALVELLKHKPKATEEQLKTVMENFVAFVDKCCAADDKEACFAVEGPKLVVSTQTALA

[1] = small-molecule microarray binders of probe aXIP, primary screen, biochemical, NeuroSMM set, 635/667 nm fluorescence (AID 1119); conditions: higher = more signal, called active from +8 up or from −8 down;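 note: probe is the protein aXip251-270 applied at 1 µg/mL to compound-printed slides; binding of probe to printed compounds measured as 667 nm fluorescence plus signal to noise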
[2] = small-molecule binders of probe aNOTCH3, primary screen, biochemical, small-molecule microarray, 635/667 nm fluorescence (AID 1120); conditions: higher = more signal;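 note: probe is a biotin-tagged antibody raised against NOTCH3 rather than NOTCH3 protein; score merges spot fluorescence near 667 nm with spot signal to noise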
[3] = small-molecule binders of probe aNOTCH2, primary screen, biochemical, small-molecule microarray, 635/667 nm fluorescence (AID 1121); conditions: higher = more signal;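 note: score merges feature fluorescence read at 667 nm with its signal to noise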
[4] = molecular target: Carbonic anhydrase 2 (Homo sapiens) (UniProt P00918); experiment: CAII small-molecule binders, profiling panel, biochemical, small-molecule microarray, Alexa647-labelled CAII (AID 1122); conditions: CAII-A647 binding fluorescence, higher = more signal
[5] = COS7 lysate on small-molecule microarray, probe aHis, 635 nm (AID 1123); conditions: COS7 cell lysate, fluorescence, higher = more signal;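 note: z-score combines 667nm fluorescence intensity with signal-to-noise per printed compound spot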
[6] = compound binding in COS7 lysate, probe aLAP1, primary screen, cell lysate, small-molecule microarray (AID 1124); conditions: probe aLAP1, fluorescence, higher = more signal;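 note: lysate comes from COS7 cells expressing LAP1 and is applied at 0.3 µg/mL; score merges spot fluorescence near 667 nm with signal-to-noise over triplicate slides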
Sam68 (KHDRBS1) = experiment: Sam68 small-molecule binders, primary screen, biochemical, small-molecule microarray, 635 nm fluorescence (AID 1125); conditions: small-molecule microarray binding, higher = more signal;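 note: score merges 667 nm channel intensity with signal to noise over triplicate slides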
[7] = system: Chordin-like protein 2 (CHRDL2); experiment: CHRDL2 small-molecule binders, primary screen, biochemical, small-molecule microarray, 635 nm fluorescence (AID 1126); conditions: small-molecule microarray binding, fluorescence 635 nm; higher = more signal;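 note: printed compound slides probed with Chrdl2 protein at 4 µg/mL for 1 h at 4 C; score merges 667 nm emission intensity with signal to noise over three replicate slides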
[8] = molecular target: Concanavalin-A (Canavalia ensiformis) (UniProt P02866); experiment: ConA small-molecule binders, primary screen, artefact control for SMM control protein annotation, biochemical, small-molecule microarray, Alexa647 label, 635 nm (AID 1127); conditions: ConA-A647 binding fluorescence, higher = more signal;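 note: z combines 667 nm emission intensity with signal-to-noise across three replicate slides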
Chain of Concanavalin-A (Canavalia ensiformis) (P02866 whole entry, looked up): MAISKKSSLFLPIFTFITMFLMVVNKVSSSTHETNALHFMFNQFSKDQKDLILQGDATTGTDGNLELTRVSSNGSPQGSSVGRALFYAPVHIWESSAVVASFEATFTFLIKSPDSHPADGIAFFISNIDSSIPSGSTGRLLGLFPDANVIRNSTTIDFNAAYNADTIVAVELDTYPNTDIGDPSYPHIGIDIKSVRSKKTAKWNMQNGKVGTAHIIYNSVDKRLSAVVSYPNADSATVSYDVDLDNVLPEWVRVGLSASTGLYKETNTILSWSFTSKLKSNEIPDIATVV

[9] = anti-His antibody binders, primary screen, artefact control for SMM control protein annotation, biochemical, small-molecule microarray, 635 nm fluorescence (AID 1128); conditions: anti-His Alexa647 antibody binding, higher = more signal;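 note: score merges feature fluorescence with signal-to-noise for each printed compound spot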
[10] = system: Human papillomavirus type 1a E7 protein (residues 1-88); experiment: HPV1a E7 small-molecule binders, primary screen, biochemical, small-molecule microarray, residues 1-88, 635 nm (AID 1129); conditions: small-molecule microarray binding, fluorescence 635 nm; higher = more signal
[11] = molecular target: Focal adhesion kinase 1 (Homo sapiens) (UniProt Q05397); experiment: small-molecule microarray binders of FAK, primary screen, biochemical, 635/667 nm fluorescence, BSA, DTT (AID 1130); conditions: PTK2 binding, 635 nm fluorescence, higher = more signal;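 note: composite of spot emission at 667 nm and signal to noise over triplicate slides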
Chain of Focal adhesion kinase 1 (Homo sapiens) (Q05397 whole entry, looked up): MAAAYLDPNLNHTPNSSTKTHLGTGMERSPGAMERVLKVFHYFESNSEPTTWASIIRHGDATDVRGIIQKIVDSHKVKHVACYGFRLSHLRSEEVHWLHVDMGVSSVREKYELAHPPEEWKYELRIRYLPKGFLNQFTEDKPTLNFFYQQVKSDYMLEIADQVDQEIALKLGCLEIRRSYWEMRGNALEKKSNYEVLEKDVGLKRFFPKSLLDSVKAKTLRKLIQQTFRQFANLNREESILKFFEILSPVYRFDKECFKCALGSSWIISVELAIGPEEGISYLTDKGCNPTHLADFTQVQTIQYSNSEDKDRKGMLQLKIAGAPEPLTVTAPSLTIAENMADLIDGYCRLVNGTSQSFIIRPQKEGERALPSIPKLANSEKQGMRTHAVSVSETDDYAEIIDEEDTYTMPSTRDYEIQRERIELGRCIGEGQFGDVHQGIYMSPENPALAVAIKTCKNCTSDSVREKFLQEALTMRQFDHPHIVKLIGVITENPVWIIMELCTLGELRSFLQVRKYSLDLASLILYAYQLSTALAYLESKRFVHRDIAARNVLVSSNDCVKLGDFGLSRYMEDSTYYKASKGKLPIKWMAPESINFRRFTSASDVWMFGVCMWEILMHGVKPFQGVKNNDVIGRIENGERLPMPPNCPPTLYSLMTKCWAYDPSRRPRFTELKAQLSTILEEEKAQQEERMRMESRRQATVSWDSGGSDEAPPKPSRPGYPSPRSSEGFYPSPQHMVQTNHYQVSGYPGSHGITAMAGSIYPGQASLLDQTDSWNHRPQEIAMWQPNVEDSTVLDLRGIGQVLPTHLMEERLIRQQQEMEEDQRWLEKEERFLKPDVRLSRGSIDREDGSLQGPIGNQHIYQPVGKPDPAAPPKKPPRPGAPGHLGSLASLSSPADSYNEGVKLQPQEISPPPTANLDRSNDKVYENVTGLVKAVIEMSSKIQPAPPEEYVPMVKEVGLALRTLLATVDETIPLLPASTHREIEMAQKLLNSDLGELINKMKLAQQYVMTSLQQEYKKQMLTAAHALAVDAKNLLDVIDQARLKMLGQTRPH

[12] = system: Fibrinogen (Alexa647-labelled); experiment: fibrinogen binders on compound microarrays, profiling panel, artefact control for SMM control-protein annotation, biochemical, small-molecule microarray, 635/667 nm fluorescence (AID 1131); conditions: fibrinogen-A647 binding fluorescence, higher = more signal;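 note: z-score merges 667 nm fluorescence with per-spot signal-to-noise over triplicate slides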
[13] = molecular target: Follistatin (Homo sapiens) (UniProt P19883); experiment: follistatin binders on small-molecule microarrays, primary screen, biochemical, small-molecule microarray, 635/667 nm fluorescence (AID 1132); conditions: FST binding, 635 nm fluorescence, higher = more signal
Chain of Follistatin (Homo sapiens) (P19883 whole entry, looked up): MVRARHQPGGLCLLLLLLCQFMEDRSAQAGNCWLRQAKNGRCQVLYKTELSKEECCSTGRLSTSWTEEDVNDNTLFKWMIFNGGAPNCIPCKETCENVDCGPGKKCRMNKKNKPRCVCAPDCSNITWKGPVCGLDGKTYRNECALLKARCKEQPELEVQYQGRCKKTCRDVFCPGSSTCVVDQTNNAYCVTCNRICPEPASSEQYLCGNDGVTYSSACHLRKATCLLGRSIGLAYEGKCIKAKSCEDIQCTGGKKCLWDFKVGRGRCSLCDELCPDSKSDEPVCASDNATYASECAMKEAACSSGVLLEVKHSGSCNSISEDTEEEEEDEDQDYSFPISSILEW

[14] = molecular target: Fibroblast growth factor 2 (Homo sapiens) (UniProt P09038); experiment: FGF2 binders on small-molecule microarrays, primary screen, biochemical, small-molecule microarray, 635/667 nm fluorescence (AID 1133); conditions: small-molecule microarray binding, FGF2, fluorescence 635/667; higher = more signal
Chain of Fibroblast growth factor 2 (Homo sapiens) (P09038 whole entry, looked up): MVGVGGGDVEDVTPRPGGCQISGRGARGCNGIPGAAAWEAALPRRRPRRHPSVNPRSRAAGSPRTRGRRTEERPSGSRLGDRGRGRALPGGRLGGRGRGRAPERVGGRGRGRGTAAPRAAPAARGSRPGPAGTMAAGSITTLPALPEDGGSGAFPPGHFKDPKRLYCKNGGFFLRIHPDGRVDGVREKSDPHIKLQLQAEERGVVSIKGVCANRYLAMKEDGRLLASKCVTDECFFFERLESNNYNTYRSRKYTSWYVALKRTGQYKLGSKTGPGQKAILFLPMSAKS

[15] = mitochondrial membrane potential change in A549 cells, profiling panel, cell-based, JC-1 fluorescence, basal, 24 h, 100 nL (AID 1138); conditions: higher = more signal;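 note: A549 lung adenocarcinoma cells under basal conditions with no added stimulus; test concentration not given here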
Lefty1 = Lefty1 binders on small-molecule microarrays, primary screen, biochemical, small-molecule microarray, 635/667 nm fluorescence (AID 1139); conditions: small-molecule microarray binding, fluorescence 635/667; higher = more signal
[16] = system: wheat germ agglutinin (Triticum aestivum), Alexa647-labelled; experiment: wheat germ agglutinin binders on compound microarrays, profiling panel, artefact control for SMM control-protein annotation, biochemical, small-molecule microarray, 635/667 nm fluorescence (AID 1140); conditions: WGA-A647 binding, 635 nm fluorescence, higher = more signal;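 note: score merges 667 nm feature emission with signal to noise over triplicate slides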
[17] = molecular target: Luciferin 4-monooxygenase (Photinus pyralis) (UniProt P08659); experiment: firefly luciferase enzyme inhibitors, primary screen, biochemical, luminescence, purified enzyme, 2006 set (AID 1141); conditions: SteadyGlo luminescence, 30 min, higher = more signal, called active from +8 up or from −8 down;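 note: cell-free assay with purified firefly luciferase at 100 ng per well in PBS; test concentration not given here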
Chain of Luciferin 4-monooxygenase (Photinus pyralis) (P08659 whole entry, looked up): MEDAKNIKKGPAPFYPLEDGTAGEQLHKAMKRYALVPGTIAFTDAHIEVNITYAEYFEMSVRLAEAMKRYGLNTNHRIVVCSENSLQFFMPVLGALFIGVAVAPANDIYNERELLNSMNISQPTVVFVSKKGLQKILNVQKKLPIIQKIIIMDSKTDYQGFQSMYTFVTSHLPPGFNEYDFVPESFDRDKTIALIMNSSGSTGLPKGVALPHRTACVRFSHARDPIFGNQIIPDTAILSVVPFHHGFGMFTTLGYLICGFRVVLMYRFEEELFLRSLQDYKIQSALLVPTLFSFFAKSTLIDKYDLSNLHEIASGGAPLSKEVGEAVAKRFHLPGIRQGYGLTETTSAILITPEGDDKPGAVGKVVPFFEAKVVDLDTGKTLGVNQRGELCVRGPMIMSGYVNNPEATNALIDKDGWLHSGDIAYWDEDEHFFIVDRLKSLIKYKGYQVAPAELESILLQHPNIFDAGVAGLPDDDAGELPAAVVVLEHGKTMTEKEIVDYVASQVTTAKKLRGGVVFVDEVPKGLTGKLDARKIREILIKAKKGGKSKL

CC(CCN1CCc2nc(-c3ccccc3)c(-c3ccccc3)cc2C1)=NO[C@H](C)c1cn([C@@H]2COC[C@H]2O)nn1
composite z-score (Albumin (Bos taurus)): 0.156
composite Z-score [1]: -0.0135 (inactive)
composite z-score [2]: 0.0864
composite z-score [3]: -0.117
composite z-score [4]: -0.089
composite z-score [5]: 0.507
composite z-score [6]: 0.222
composite z-score (Sam68 (KHDRBS1)): 1.31
composite z-score [7]: 0.0957
composite z-score [8]: -0.411
composite z-score [9]: 0.124
composite z-score [10]: 0.915
composite z-score [11]: 0.0127
composite z-score [12]: 0.717
composite z-score [13]: 0.438
composite z-score [14]: 0.0208
z-score [15]: 1.17
composite z-score (Lefty1): 0.712
composite z-score [16]: 0.224
z-score [17]: -0.475 (inactive)

O=C(NN=C1C[C@@H](O)[C@@H](O)[C@@H]2[C@@H]3C(=O)N(c4cccc(Oc5ccccc5)c4)C(=O)[C@@H]3CC[C@H]12)OCc1ccccc1
composite z-score (Albumin (Bos taurus)): 0.724
composite Z-score [1]: -0.558 (inactive)
composite z-score [2]: -0.0204
composite z-score [3]: -0.204
composite z-score [4]: -0.0039
composite z-score [5]: 1.82
composite z-score [6]: 0.122
composite z-score (Sam68 (KHDRBS1)): -0.406
composite z-score [7]: 0.0071
composite z-score [8]: 0.186
composite z-score [9]: 1.22
composite z-score [10]: 0.116
composite z-score [11]: -0.294
composite z-score [12]: 0.906
composite z-score [13]: 0.165
composite z-score [14]: 0.237
z-score [15]: -1.25
composite z-score (Lefty1): 0.168
composite z-score [16]: 0.557
z-score [17]: 1.26 (inactive)

CO[C@H]1COC(=O)[C@H](C)COC(=O)CC=C[C@@H](C)[C@H](OC)COC(=O)CC=C[C@@H]1C
composite z-score (Albumin (Bos taurus)): -0.991
composite Z-score [1]: -0.222 (inactive)
composite z-score [2]: -0.132
composite z-score [3]: -0.164
composite z-score [4]: -0.405
composite z-score [5]: -0.602
composite z-score [6]: -0.142
composite z-score (Sam68 (KHDRBS1)): -0.0288
composite z-score [7]: 1.4
composite z-score [8]: 0.184
composite z-score [9]: 0.0475
composite z-score [10]: -0.774
composite z-score [11]: -0.117
composite z-score [12]: -0.217
composite z-score [13]: 1.16
composite z-score [14]: 1.41
z-score [15]: 1.11
composite z-score (Lefty1): 1.15
composite z-score [16]: -0.531
z-score [17]: -1.59 (inactive)

CC(=O)O[C@H]1C2=C(C(=O)[C@@H]3O[C@@H]31)[C@H]1C(C)O[C@@H]2[C@@]23C(=O)[C@@H]4O[C@@H]4[C@@H](O)C2=CO[C@H](C)[C@@H]13 (stereo not given in full)
composite z-score (Albumin (Bos taurus)): 0.922
composite Z-score [1]: 0.112 (inactive)
composite z-score [2]: 0.0026
composite z-score [3]: -0.0937
composite z-score [4]: -0.0716
composite z-score [5]: -0.519
composite z-score [6]: -0.283
composite z-score (Sam68 (KHDRBS1)): -0.113
composite z-score [7]: 0.249
composite z-score [8]: -0.629
composite z-score [9]: 0.0831
composite z-score [10]: 0.154
composite z-score [11]: -0.0962
composite z-score [12]: -0.735
composite z-score [13]: -0.419
composite z-score [14]: 0.877
z-score [15]: -1.12
composite z-score (Lefty1): 0.0364
composite z-score [16]: -0.933
z-score [17]: 0.327 (inactive)

CO[C@H]1COC(=O)[C@H](C)NC(=O)[C@@H](C)COC(=O)CC=C[C@@H]1C
composite z-score (Albumin (Bos taurus)): -0.331
composite Z-score [1]: 0.0462 (inactive)
composite z-score [2]: -0.0391
composite z-score [3]: -0.192
composite z-score [4]: -0.336
composite z-score [5]: -0.851
composite z-score [6]: -0.0193
composite z-score (Sam68 (KHDRBS1)): 0.41
composite z-score [7]: 0.858
composite z-score [8]: 0.303
composite z-score [9]: -0.133
composite z-score [10]: -0.0179
composite z-score [11]: -0.274
composite z-score [12]: -0.177
composite z-score [13]: 0.598
composite z-score [14]: 1.34
z-score [15]: -0.855
composite z-score (Lefty1): 0.572
composite z-score [16]: -0.114
z-score [17]: 0.514 (inactive)
